# Compounds with a hit are over-represented: about 3.7% of the library has one in this group of screens.
# Nrf2 block: inhibitors of Nrf2 signaling; AID 504444; Potency, µM (series often up to 46 µM), for the others: at the highest dose activity change, negative = inhibition, actives largely listed as inhibitors; A549 ARE-Fluc reporter, luciferase luminescence, 18-24 h; 2.1% of 360,000 active; further: on the % scale 0 is the no-effect control and ±100 the full control effect; nearly all actives have a fitted effect of over 60% in size
#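 A549 ARE_Fluc cells (5000/well, 5% FBS OPTI-MEM) pre-incubated 2 h, then treated with compounds 18-24 h at 37C/5% CO2 in concentration-response. CellTiter-Fluor viability read first; BugLite luciferase luminescence after 15 min at room temperature gives Nrf2 activity.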
# Nrf2 activator: activates Nrf2 signaling; AREc32 ARE-luciferase reporter (MCF7-derived line), luminescence, 24 h; Potency, µM (highest dose often 46.1 µM), without a hit: top-dose activation, most hits filed as activators; 0.31% of 410,000 active; AID 624171; further: % of control where 0% means no effect; nearly all actives have a fitted effect of over 65% in size
#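 AREc32_Fluc, 1000 cells/well, OPTI-MEM + 5% FBS, o/n 37 deg C 5% CO2; 23 nL cpd by pin tool, 24 hr; Steady-Glo 30 min RT, luminescence.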
# ELG1 repair inh: inhibitors of ELG1-dependent DNA repair in HEK293T cells; HEK293T ELG1-luciferase reporter, luminescence, 16 h; DNA damage induced by 5-fluorouridine; Potency, µM (doses to about 46.1 µM), for the others: at the highest dose activity change, negative = inhibition, hits mostly inhibitors; 2.3% of 330,000 active; AID 504467; further: on the % scale 0 is the no-effect control and ±100 the full control effect; nearly all actives have a fitted effect of over 55% in size
#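 HEK293T cells expressing luciferase-tagged ELG1 (2,000/well) received 5-Fluorouridine plus compound or DMSO for 16 hr at 37 °C. Luciferase was read by ONE-Glo luminescence after 30 min at room temperature.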
# A549 viability: counter-screen for Nrf2 inhibitors: cytotoxicity in A549 cells; A549 ARE-Fluc cells, CellTiter-Fluor viability, 18-24 h; Potency, µM (doses to about 46 µM), for the others: at the highest dose activity change, negative = cytotoxicity, hits mostly inhibitors; 0.16% of 390,000 active; further: on the % scale 0 is the no-effect control and ±100 the full control effect
#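 Cytotoxicity counterscreen: CellTiter-Fluor fluorescence was measured in A549 ARE_Fluc cells after 18-24 h of compound exposure in a concentration series. The subsequent BugLite luminescent read reports ARE-luciferase activity.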
# * hit, by the source's call; u = inconclusive; x = not tested or not shown; [ ] = another dose, or the depositor's remark. The call rests on the fitted dose curve; in most records, active means well fitted curve in the direction sought with a large enough effect; inconclusive means small, poorly fitted or top-dose-only effect, or another doubt; inactive means no such curve, though single readings can be large; an effect the other way counts as inactive or inconclusive. Potency means the concentration at half of the fitted maximal effect.
SMILES,Nrf2 block,Nrf2 activator,ELG1 repair inh,A549 viability
CCCOc1ccc(/C=N/Nc2cc(N3CCOCC3)ncn2)c(O)c1,-18%,6%,2.9µM*,-3%
COCCCNC(=O)Cn1cc(/C=C(\C#N)C(=O)NC2CCCC2)c2ccccc21,-16%,-1%,19%,-8%
COc1nc(Cl)cn(-c2ccc(C)cc2)c1=O,2%,-1%,8%,-3%
Cc1ccc(C)c(/C=N/Nc2ccccn2)c1,u,8.9µM*,12%,1%
COc1ccc(/C=N/Nc2nc(-c3ccc(Cl)cc3)cc(C(F)(F)F)n2)c(OC)c1,u,0%,u,13%
O=C(N/N=C/c1ccc(O)cc1O)c1ccncc1,12µM*,-1%,u,-17%
Cc1ccc(NC(=O)Nc2c(C)[nH]c(=O)[nH]c2=O)cc1Cl,-5%,-1%,-12%,2%
COc1cccc(OC)c1C(=O)Oc1ccc2c(c1)O/C(=C\c1ccncc1)C2=O,u,3%,23µM*,2%
NS(=O)(=O)c1ccc(N/N=C/c2cn(-c3ccccc3)nc2-c2ccccc2)c([N+](=O)[O-])c1,23µM*,0%,11%,21µM*
CCOc1ccc(CNC(=O)C2CCN(S(=O)(=O)c3ccc4c(ccn4C)c3)CC2)cc1,x,4%,x,-1%
COc1ccccc1CCNC(=O)C(=O)NCC1OCCCN1S(=O)(=O)c1cc(C)ccc1C (configuration not stated),-22%,0%,21µM*,6%
CC(=O)N/N=C/c1cc(C(C)(C)C)cc(/C=N/NC(C)=O)c1O,3%,0%,15µM*,4%
CCCCNC(=O)c1cccc(-n2cnc3cccnc32)c1C,16%,0%,x,16%
Cc1oc2ncnc(N3CCCCC3)c2c1C(=O)N1CCN(c2cccc(C(F)(F)F)c2)CC1,-27%,0%,x,-19%
Cc1ccc(Cl)cc1NS(=O)(=O)c1cc2c(cc1F)NC(=O)CC2,-13%,x,x,14%
Cc1ccc(S(=O)(=O)Nc2cccc3cccnc23)cc1,6.5µM*,u,u,-25%
Cc1ccc(OCc2nnc(SCC(=O)Nc3cccc4ccccc34)n2-c2ccccc2)cc1,u,0%,u,-29%
O=C(O)Cc1ccc(NC(=O)COc2ccc3ccccc3c2)cc1,-5%,-1%,5%,11%
Cc1cccc(CCNC(=O)C2CCCN(S(=O)(=O)c3ccc4c(c3)oc(=O)n4C)C2)c1 (configuration not stated),-12%,0%,x,0%
CCSc1ccc2nnc(-c3cccc(F)c3)n2n1,x,0%,21µM*,-4%
CCOC(=O)C(C(=O)OCC)C(Nc1cccc(Br)c1)c1ccccc1 (configuration not stated),18µM*,u,u,u
Cc1cccc(C)c1OCC(O)CNS(=O)(=O)c1ccccc1C(=O)N1CCCCC1 (configuration not stated),u,0%,16µM*,-14%
N#C/C(=C\C=C\c1ccccc1[N+](=O)[O-])c1nc(-c2ccc3c(c2)OCO3)cs1,13%,3%,12%,12%
COc1ccc(N(CC(=O)NCCc2ccc(OC)c(OC)c2)S(=O)(=O)c2ccc(OC)c(OC)c2)cc1,1%,0%,-2%,-1%
CC1CCCN(c2nc(NCc3ccco3)nc(N)c2[N+](=O)[O-])C1 (configuration not stated),18µM*,20%[9.22 µM],-25%,1%
SMILES,Nrf2 block,Nrf2 activator,ELG1 repair inh,A549 viability
COc1ccc(N2CCN(C(=O)CC(C)S(=O)(=O)c3ccc4c(c3)NC(=O)CO4)CC2)cc1 (configuration not stated),u,0%,13µM*,4%
COc1ccc(CCNC(=O)CN2C(=O)COc3ccccc32)cc1OC,x,3%,x,14%
CC(=O)c1ccc(-c2cc(C3C4C=CCC(C)C4C(=O)N3Cc3ccccc3)ccc2F)cc1 (configuration not stated),u,x,x,-13%
O=C(C(=O)N1CCN(c2ccc(F)cc2)CC1)N1CCCCC1,-27%,-1%,4%,-8%
CCc1cccc(NC(=O)CSc2nc3ccsc3c(=O)n2CC)c1,u,0%,x,0%
Nc1sc(-c2ccccc2)cc1-c1n[nH]c(=S)n1C1CCCCC1,-17%,5%,21µM*,-14%
CCOC(=O)[C@H]1[C@H]2COc3ccc(Cl)cc3[C@@H]2N2C(=O)c3ccc(F)cc3NC(=O)[C@@]12C,23µM*,3%,-1%,-8%
O=C(Nc1ccc2c(c1)OCO2)c1ccc2nc([C@@H]3O[C@H](CO)[C@H](O)[C@H](O)[C@H]3O)[nH]c2c1,x,0%[9.22 µM],x,x
CC(=O)c1c(C)[nH]c(C(=O)OCC(=O)N2CCN(S(=O)(=O)c3ccc(C)cc3)CC2)c1C,16µM*,0%,-13%,-4%
O=C(Nc1nc(-c2ccccn2)cs1)c1cc(S(=O)(=O)N2CCOCC2)ccc1F,5%,3%,1%,0%
COc1ccc(CNc2nc3c(c(=O)n(Cc4ccc(F)cc4)c(=O)n3C)n2C)cc1,u,0%,18µM*,-10%
Cc1ccc(C)c(Nc2nnc(-c3ccc(C)c(S(=O)(=O)NCC4CCCO4)c3)c3ccccc23)c1 (configuration not stated),23µM*,5%,x,-12%
COC(=O)c1c(N2C(=O)[C@H]3[C@@H](C2=O)[C@]2(C(=O)Nc4c2ccc(C)c4C)N2CCC[C@@H]32)sc(C)c1C,12%,0%,6.5µM*,2%
O=C1CC(c2nnc(Cc3ccc(F)cc3Cl)o2)CN1c1ccccc1 (configuration not stated),-6%,-1%,x,4%
N#CCCn1cc(/C=C2\NC(=S)N(c3ccccc3)C2=O)c(-c2ccc(-c3ccccc3)cc2)n1,18µM*,0%,0%,21µM*
O=C1C=C(c2ccc3c(c2)oc2ccccc23)C[C@@H](c2ccc3c(c2)OCO3)C1,10%,0%,-13%,15%
CNC(=O)COc1ncnc2scc(-c3ccc(F)cc3)c12,6%,-1%,6%,7%
Cc1cc(C)c2c(N)c(C(=O)c3ccc(Cl)cc3Cl)sc2n1,8%,0%,10µM*,0%
CCOC(=O)c1c(C)nc2sc3c(=O)n(-c4ccc(OC)cc4)nnc3c2c1-c1ccc(OC)cc1,-22%,0%,u,-4%
CCN(c1ccc(NC(=O)c2ccc(N3CCCC3=O)cc2)cc1)C(C)C,9.2µM*,-1%,u,-21%
CCOc1ccc(N(C)S(=O)(=O)c2ccc(C)c(C(=O)NCc3cccs3)c2)cc1,16µM*,0%,u,-5%
O=C(CCCc1nc(-c2ccc(Cl)cc2)no1)Nc1cccnc1,10µM*,-1%,u,x

# Screening results deposited in PubChem by National Center for Advancing Translational Sciences (NCATS).
